# In PubChem BioAssay AID651820 (National Center for Advancing Translational Sciences (NCATS), 2012):
# Among all 340,000 compounds or so, about 12,000 (3.5%) were called active. Entries that show only a call come without a potency. Roughly 18% stayed inconclusive and do not appear here. The full list was thinned out, with actives kept by preference. Values without a mark were called inactive. The call rests on the fitted dose curve; in most records, active means well fitted inhibition curve with a large enough effect; inconclusive means small, poorly fitted or top-dose-only effect, or another doubt; inactive means no such curve, though single readings can be large or run the other way.
# Assay: qHTS Assay for Inhibitors of Hepatitis C Virus (HCV)
# Conditions: Huh7.5.1 HCVcc-Cre infection, luciferase reporter, 44 h; series mostly up to 41.8 µM
# Outline: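 Infectious HCVcc-Cre (~0.5 moi) was added to cells just after compound, with cells seeded 4 h earlier at 1,000 per well. Luciferase activity after 44 h culture reported infection; substrate was incubated 15 min at room temperature before reading.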
# Potency means the concentration at half of the fitted maximal effect.
SMILES,"activity change, negative = inhibition",Potency
CCCCn1c(=O)c(C(C)=O)c(O)c2ccccc21,–,inactive
Cc1ccc(S(=O)(=O)CCC(=O)OCC(=O)NCCc2ccc(S(N)(=O)=O)cc2)cc1,–,inactive
Cc1ccc(C(CC(=O)O)Nc2nc(N3CCCCC3)nc(N3CCCCC3)n2)cc1 (stereo not drawn),–,inactive
O=C(NCCc1ccc(F)cc1)c1ccc2nccnc2c1,–,inactive
CCN(CC)CCNC(=O)Cn1cnc2sc(C)c(S(=O)(=O)N3CCOCC3)c2c1=O,–,inactive
COc1cc(OC)c(C(=O)NNC(=O)c2ccccc2-n2cccc2)cc1OC,–,inactive
Cc1ccc(S(=O)(=O)N(C)C)cc1NC(=O)COC(=O)/C=C/c1cccs1,–,inactive
COC(=O)C1=C(c2cc3ccccc3s2)C[C@@H]2CC[C@H]1N2C(=O)NC(C)C,–,inactive
Cc1ccc(S(=O)(=O)N2CCN(c3ncnc4ccccc34)CC2)cc1,–,8.91 µM (active)
Cc1cccc(NC(=S)N(CCN(C)C)C(C)c2ccco2)c1 (stereo not drawn),–,inactive
CCc1ccc(C(=O)N2CCN(S(=O)(=O)c3sc(C(=O)O)c(C)c3C(=O)O)CC2)cc1,–,inactive
Cc1cc(NC(=O)COc2ccccc2C#N)no1,–,inactive
CNC[C@@H]1Oc2c(NS(C)(=O)=O)cccc2C(=O)N([C@@H](C)CO)C[C@H]1C,–,inactive
CC1(C)Cc2cccc(OCC(=O)N3CCN(c4ccc([N+](=O)[O-])cc4)CC3)c2O1,–,10 µM (active)
CCN(Cc1cc2cc(C)ccc2[nH]c1=O)S(=O)(=O)c1ccccc1,–,11.2 µM (active)
Cc1c(-c2cccc(Cl)c2)nc2ccccc2c1C(=O)OCC(=O)N(C)C1CCS(=O)(=O)C1 (stereo not drawn),–,3.55 µM (active)
Cc1ccc(-c2nn(-c3ccccc3)cc2C(=O)NC2CCC(O)CC2)cc1 (stereo not drawn),–,inactive
O=C(NCc1ccc2c(c1)OCO2)c1c(-c2ccsc2)sc2ccccc12,–,inactive
CCOCCCNCc1cc(Br)ccc1OCC,–,inactive
CCC(=O)N(CCc1ccccc1)Cc1cc2cc(C)ccc2[nH]c1=O,–,inactive
COc1ccc(CCC(=O)c2ccc(OC)cc2)cc1,–,inactive

SMILES,"activity change, negative = inhibition",Potency
Clc1ccc(N/N=C/c2cccs2)nn1,–,inactive
O=C(Nn1c(-c2ccccc2)nc2ccccc2c1=O)c1ccc([N+](=O)[O-])cc1,–,inactive
O=C(NN=Cc1ccc([N+](=O)[O-])cc1)C1CC1,–,inactive
CCN1C[C@@H]2[C@@H]3C(=O)N(Cc4ccccc4)C(=O)[C@@H]3[C@](Cc3ccccc3)(C(=O)OC)N2C1=NC1CCCCC1,11.2% [at 8.37 µM],–
COc1cccc(CC(=O)OCC(=O)NCc2ccc3c(c2)OCO3)c1,–,inactive
O=C(C1CCCN(S(=O)(=O)c2ccccc2)C1)N1CCN(c2ccc(F)cc2)CC1 (stereo not drawn),–,20 µM (active)
COc1ccc(NC(=O)/C(N=Nc2cccc(S(=O)(=O)Nc3ccc(SC(F)F)cc3)c2)=C(\C)O)cc1,–,inactive
N#C/C(=C1/CCCN1)c1ccccn1,–,inactive
O=C(CN1CCc2cc3c(cc2C1)OCCCO3)Nc1ccccc1,–,11.2 µM (active)
Cc1cccn2c(=O)c3cc(C(=O)NCC4CCCO4)c(=N)n(Cc4ccc(F)cc4)c3nc12 (stereo not drawn),–,5.62 µM (active)
CCN(CC)S(=O)(=O)c1ccc2nc(COC(=O)c3n[nH]c4ccccc34)[nH]c2c1,–,12.6 µM (active)
O=C(NCc1ccncc1)C1CCCN(S(=O)(=O)c2ccc(Br)cc2)C1 (stereo not drawn),–,inactive
Cc1nn(C)cc1/C=C1\CCC/C(=C\c2cn(C)nc2C)C1=O,–,10 µM (active)
CCCn1c(=NC(C)=O)c(C(=O)OCC)cc2c(=O)n3ccccc3nc21,–,inactive
CC(C)CC[n+]1ccn(C2=C([O-])c3ccccc3C(=O)/C2=N\S(=O)(=O)c2ccccc2)c1,–,10 µM (active)
CCCn1nnc2sc3c(c2c1=O)CCC(C)C3 (stereo not drawn),–,inactive
CCN(CC)S(=O)(=O)c1ccc(NC(=O)c2cnc(C)cn2)cc1,–,inactive
C[C@]12c3[nH]c4ccc(Cl)cc4c3CCN1C(=O)[C@@H](CC(=O)NCCCn1ccnc1)C[C@@H]2C(=O)N1CCOCC1,–,inactive
C[C@]12CC[C@H](O)CC1=CCC1C2CC[C@@]2(C)C1CC[C@@H]2NC(=O)CCC(=O)O (stereo partly drawn),–,inactive
O=C(COC(=O)c1cccnc1Cl)NC12CC3CC(CC(C3)C1)C2,–,inactive
COc1cc(/C=C/C(=O)OCC(=O)c2ccccc2)cc(OC)c1OC,–,inactive

SMILES,"activity change, negative = inhibition",Potency
Cc1noc(C)c1S(=O)(=O)N1CCCC(C(=O)Nc2nccs2)C1 (stereo not drawn),–,inactive
O=C(Nc1cccc(C(F)(F)F)c1)c1cnccn1,–,inactive
CCCN(CC1CC1)C(=S)NC(=O)c1ccccc1Br,–,inactive
COc1ccc(C(=O)Nc2cccc(/C=C(/CCC(=O)O)c3nc4ccccc4s3)c2)cc1,–,inactive
CCOc1ccc(-n2c(SCC(=O)Nc3ccc(OC)cc3)nc3sc4c(c3c2=O)CCN(C)C4)cc1,–,11.2 µM (active)
O=C(c1ccc(Cl)s1)N(Cc1nnc(-c2ccccc2Cl)o1)C1CC1,–,inactive
CC1(C)O[C@@H]2[C@H](O1)[C@@H](COS(=O)(=O)O)O[C@H]2n1cnc2c(=O)[nH]cnc21,–,inactive
COc1ccc(NC(=O)C2=CC(c3ccc(OC)c(OC)c3)=NS(=O)(=O)N2C)cc1,–,8.91 µM (active)
COc1cc(OC)cc(-c2c(C#Cc3ccsc3)c3cc(-c4ccc(SC)cc4)ccc3n2C)c1,–,inactive
Cc1ccc(C(=O)Nc2ncccc2C)cc1S(=O)(=O)N1CCOCC1,–,inactive
S=c1[nH]c2ccccc2c2ccccc12,–,11.2 µM (active)
CCN1C(=O)N[C@@H](c2ccccc2)C(C(=O)OC)=C1C,–,inactive
CCOC(=O)c1nc(Nc2ccc(C(=O)OC)cc2)c2ccccc2n1,–,inactive
Oc1cccc(/C=N/Nc2ccc(Cl)nn2)c1O,–,2.51 µM (active)
Cc1noc(C)c1C(=O)OC(C)C(=O)Nc1ccc2c(c1)OCO2 (stereo not drawn),–,inactive
O=C(Nc1cc(S(=O)(=O)N2CCOCC2)ccc1N1CCOCC1)c1c(F)cccc1Cl,–,inactive
O=C(Nc1cccc(-c2cccc(Cl)c2)c1)C1CCN(C2CCC2)CC1,–,12.6 µM (active)
Cc1ccsc1C(=O)NCCc1ccco1,–,inactive
Cc1ccc(NC(=O)C(C)Sc2nnc(C3CC3)n2C2CC2)cc1S(=O)(=O)N1CCOCC1 (stereo not drawn),–,inactive
CN(C)S(=O)(=O)c1ccc(C(=O)NCC(C)(C)N2CCOCC2)cc1,–,inactive
O=C(CSc1nc(=O)n2ccccc2n1)Nc1ccc2c(c1)OCCO2,–,inactive
